Measurements published in PubChem BioAssay.
Activity calls are given as the source filed them.

How the values were obtained:
[1] = optical density shifts of acrAB sulA E. coli – strain DRC41, OD650, 48 h, E. coli filamentation inducer project, primary screen (AID 1152); settings: higher = more signal, called active from +8 up or from −8 down;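 also: E. coli MC1000 strain DRC41 lacking acrAB efflux pump and sulA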
[2] = probe aLefty1 binding on compound microarray – biochemical, small-molecule microarray, 635/667 nm fluorescence, primary screen (AID 1153); settings: higher = more signal;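 also: score merges spot fluorescence with signal-to-noise ratio from the scanned slide images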
[3] = plasmodial surface anion channel blockers, osmotic lysis – cell-based, P. falciparum Indochina, OD700, 1 h, primary screen (AID 1154); settings: P. falciparum Indochina infected RBC osmotic lysis, higher = more signal, called active from +8 up or from −8 down
[4] = plasmodial surface anion channel blockers, osmotic lysis – cell-based, P. falciparum Indochina, OD700, 2 h, primary screen (AID 1155);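 also: lysis reports solute entry through the parasite surface anion channel PSAC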; settings: P. falciparum Indochina infected erythrocytes, higher = more signal, called active from +8 up or from −8 down
[5] = changes in parasitized red cell lysis, either direction – P. falciparum Indochina, OD700, 3 h, PSAC antagonist project, primary screen (AID 1156); settings: P. falciparum-infected erythrocytes, osmotic lysis, higher = more signal, called active from +8 up or from −8 down
[6] = plasmodial surface anion channel blockers, osmotic lysis – cell-based, P. falciparum Indochina, OD700, 18 h, primary screen (AID 1157); settings: P. falciparum Indochina infected erythrocytes, osmotic lysis OD700, 18 h; higher = more signal, called active from +8 up or from −8 down
[7] = S6 kinase pathway phospho-S6 level changes – cell-based, A549, cytoblot, luminescence, serum-stimulated, primary screen (AID 1158); settings: 5 h, higher = more signal;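 also: serum-stimulated A549 lung adenocarcinoma cells; signal is phosphorylated S6 detected by cytoblot immunostaining with HRP secondary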
[8] = biological target: NADPH oxidase 2 (Homo sapiens) (UniProt P04839); assay: compounds shifting NOX2 Amplex Red fluorescence – cell-based, HEK293-NOX2, PMA-stimulated, NOX inhibitor project, primary screen (AID 1159); settings: 45 min, higher = more signal, called active from +8 up or from −8 down; also: test concentration not given here
[9] = biological target: NADPH oxidase 4 (Homo sapiens) (UniProt Q9NPH5); assay: compounds shifting NOX4 Amplex Red fluorescence – cell-based, HEK293-NOX4, tetracycline-induced, NOX inhibitor project, primary screen (AID 1160); settings: HEK293-NOX4, Amplex Red H2O2 fluorescence, 45 min; higher = more signal, called active from +8 up or from −8 down
[10] = biological target: NADPH oxidase 5 (Homo sapiens) (UniProt Q96PH1); assay: compounds shifting NOX5 Amplex Red fluorescence – cell-based, HEK293-NOX5, NOX inhibitor project, primary screen (AID 1161); settings: HEK293-NOX5, ionomycin, 45 min, higher = more signal
[11] = compound effects on lung adenocarcinoma cell viability – A549, calcein-AM fluorescence, 48 h, basal, profiling panel (AID 1162); settings: higher = more signal; also: test concentration not given here
[12] = compound effects on differentiated 3T3-L1 adipocyte viability – cell-based, 3T3-L1 adipocytes, calcein-AM fluorescence, 48 h, basal, profiling panel (AID 1163); settings: 3T3-L1 adipocytes viability, higher = more signal; also: test concentration not given here
[13] = compound effects on hepatocellular carcinoma cell viability – HepG2, calcein-AM fluorescence, 48 h, basal, profiling panel (AID 1164); settings: higher = more signal; also: test concentration not given here
[14] = compound effects on multiple myeloma cell viability – MM1S, calcein-AM fluorescence, 48 h, basal, profiling panel (AID 1165); settings: higher = more signal;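 also: viability of MM1S multiple myeloma cells under basal unstimulated conditions; test concentration not given here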
[15] = calcein-AM signal in unstimulated myeloma cells – cell-based, calcein-AM fluorescence, 48 h, PK04 Diversity Set, profiling panel (AID 1166); settings: RPMI8226 myeloma viability, higher = more signal;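 also: cells grown under basal conditions without added stimulus; test concentration not given here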
[16] = JC-1 mitochondrial signal, unstimulated HepG2 cells – cell-based, JC-1 fluorescence, 24 h, 100 nL compound, profiling panel (AID 1167); settings: HepG2 mitochondrial potential, higher = more signal; also: test concentration not given here
[17] = JC-1 mitochondrial signal, unstimulated adipocytes – cell-based, JC-1 fluorescence, 3T3-L1 adipocytes, 24 h, 100 nL compound, profiling panel (AID 1168); settings: JC-1 mitochondrial fluorescence, higher = more signal, called active from +8 up or from −8 down; also: test concentration not given here
[18] = JC-1 mitochondrial signal, unstimulated myeloma cells – cell-based, JC-1 fluorescence, RPMI8226, 24 h, 100 nL compound, profiling panel (AID 1169); settings: JC-1 mitochondrial potential fluorescence, higher = more signal; also: test concentration not given here
[19] = JC-1 mitochondrial signal, unstimulated MM1S myeloma – cell-based, JC-1 fluorescence, 24 h, 100 nL compound, profiling panel (AID 1170); settings: MM1S mitochondrial potential, higher = more signal; also: test concentration not given here
[20] = resazurin metabolic signal in A549 cells – cell-based, resazurin fluorescence, 24 h, PK04 Diversity Set, profiling panel (AID 1171); settings: A549 viability, higher = more signal, called active from +8 up or from −8 down; also: test concentration not given here

NADPH oxidase 2 (Homo sapiens), sequence (P04839 whole entry, looked up): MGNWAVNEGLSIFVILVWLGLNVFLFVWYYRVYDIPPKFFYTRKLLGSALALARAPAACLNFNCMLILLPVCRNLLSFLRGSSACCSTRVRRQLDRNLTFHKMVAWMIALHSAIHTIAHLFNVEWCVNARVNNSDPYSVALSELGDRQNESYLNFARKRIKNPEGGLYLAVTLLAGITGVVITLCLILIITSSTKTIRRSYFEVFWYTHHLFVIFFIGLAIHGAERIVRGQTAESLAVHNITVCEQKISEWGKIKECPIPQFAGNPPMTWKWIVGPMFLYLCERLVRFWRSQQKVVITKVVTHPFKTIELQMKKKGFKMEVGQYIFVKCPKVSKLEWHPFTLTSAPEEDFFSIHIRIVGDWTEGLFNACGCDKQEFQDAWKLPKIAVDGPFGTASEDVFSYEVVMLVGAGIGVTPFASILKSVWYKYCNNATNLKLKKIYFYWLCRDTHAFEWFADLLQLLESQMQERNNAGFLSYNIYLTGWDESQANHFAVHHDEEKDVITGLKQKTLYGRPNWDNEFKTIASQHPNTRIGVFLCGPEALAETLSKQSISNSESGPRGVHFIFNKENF
NADPH oxidase 5 (Homo sapiens), sequence (Q96PH1 whole entry, looked up): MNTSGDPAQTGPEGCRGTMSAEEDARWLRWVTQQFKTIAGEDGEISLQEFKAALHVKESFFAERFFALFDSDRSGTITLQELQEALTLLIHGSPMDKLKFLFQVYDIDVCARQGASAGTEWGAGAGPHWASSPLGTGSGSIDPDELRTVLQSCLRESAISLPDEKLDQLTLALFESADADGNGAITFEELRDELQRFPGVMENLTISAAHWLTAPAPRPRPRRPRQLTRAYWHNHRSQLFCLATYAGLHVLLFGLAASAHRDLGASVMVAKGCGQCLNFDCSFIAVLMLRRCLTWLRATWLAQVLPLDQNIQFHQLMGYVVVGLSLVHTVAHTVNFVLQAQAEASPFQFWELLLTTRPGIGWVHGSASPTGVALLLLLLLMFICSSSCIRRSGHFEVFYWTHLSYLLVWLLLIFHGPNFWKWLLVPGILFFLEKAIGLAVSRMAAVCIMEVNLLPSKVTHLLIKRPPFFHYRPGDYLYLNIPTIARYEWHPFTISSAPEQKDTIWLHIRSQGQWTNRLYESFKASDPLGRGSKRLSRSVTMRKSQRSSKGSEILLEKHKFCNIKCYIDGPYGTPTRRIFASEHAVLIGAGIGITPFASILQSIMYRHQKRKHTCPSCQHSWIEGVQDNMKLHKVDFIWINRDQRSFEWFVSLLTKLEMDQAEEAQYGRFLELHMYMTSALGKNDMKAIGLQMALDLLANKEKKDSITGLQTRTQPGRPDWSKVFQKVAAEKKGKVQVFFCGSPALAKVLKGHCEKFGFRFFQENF
NADPH oxidase 4 (Homo sapiens), sequence (Q9NPH5 whole entry, looked up): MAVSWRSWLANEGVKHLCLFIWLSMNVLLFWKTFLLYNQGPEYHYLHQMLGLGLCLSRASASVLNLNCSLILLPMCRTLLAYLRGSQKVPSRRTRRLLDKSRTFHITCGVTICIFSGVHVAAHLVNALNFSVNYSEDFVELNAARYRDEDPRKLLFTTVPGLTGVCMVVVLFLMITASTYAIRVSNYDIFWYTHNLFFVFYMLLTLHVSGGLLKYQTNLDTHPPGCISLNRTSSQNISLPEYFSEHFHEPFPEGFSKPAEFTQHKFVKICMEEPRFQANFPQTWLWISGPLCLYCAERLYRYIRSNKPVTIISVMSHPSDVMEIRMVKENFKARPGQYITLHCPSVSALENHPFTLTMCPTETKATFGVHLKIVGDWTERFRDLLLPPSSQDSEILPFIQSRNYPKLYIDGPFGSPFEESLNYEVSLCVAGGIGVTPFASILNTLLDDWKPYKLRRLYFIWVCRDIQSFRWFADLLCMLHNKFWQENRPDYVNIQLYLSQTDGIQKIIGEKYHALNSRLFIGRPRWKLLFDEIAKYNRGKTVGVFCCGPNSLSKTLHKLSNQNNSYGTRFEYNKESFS

SMILES | z-score [1] | composite z-score [2] | z-score [3] | z-score [4] | z-score [5] | z-score [6] | z-score [7] | z-score [8] | z-score [9] | z-score [10] | z-score [11] | z-score [12] | z-score [13] | z-score [14] | z-score [15] | z-score [16] | z-score [17] | z-score [18] | z-score [19] | z-score [20]
CCCC[C@H]1OB(O)C[C@H]2C1=C(C)C[C@H]1C(=O)C=CC(=O)[C@H]12 | -0.202 (inactive) | -0.06 | 1.7 (inactive) | 0.183 (inactive) | 0.816 (inactive) | 0.182 (inactive) | -0.0244 | -1.12 (inactive) | -1.25 (inactive) | -1.18 | -0.252 | -1.14 | -0.799 | -3.35 | -3.16 | -3.39 | -1.24 (inactive) | -0.937 | -2.13 | -0.443 (inactive)
Cc1ccc(S(=O)(=O)N2[C@@H](c3ccccc3)C(C(=O)O)=CC[C@H]2c2ccc(C#N)cc2)cc1 | -1.22 (inactive) | 0.114 | 4.02 (inactive) | 1.42 (inactive) | 1.6 (inactive) | 0.559 (inactive) | -0.316 | -0.229 (inactive) | -1.62 (inactive) | -1.54 | -0.283 | -0.287 | -0.187 | -0.44 | -0.471 | -0.556 | -0.633 (inactive) | -0.748 | 0.226 | -0.748 (inactive)
NC(=O)NCC#Cc1ccc2c(c1)[C@]1(C(=O)N2)[C@H](C(=O)Nc2nc3ccccc3s2)[C@H]2C(=O)O[C@H](c3ccccc3)[C@H](c3ccccc3)N2[C@@H]1c1ccc(OCCO)cc1 | 0.197 (inactive) | 0.309 | 1.93 (inactive) | 1.1 (inactive) | -0.166 (inactive) | 0.737 (inactive) | 0.169 | 0.681 (inactive) | 0.611 (inactive) | 0.715 | -0.163 | 0.466 | -1.43 | -0.231 | -0.349 | -3.18 | 0.272 (inactive) | -1.14 | -1.88 | 0.767 (inactive)
CN1C=C(C(=O)OCCS(C)(=O)=O)C(C(=O)OCCS(C)(=O)=O)=CC(CCCO)=CC1c1ccc(CN2CCCC2)cc1 (stereo not given) | 0.0837 (inactive) | 0.546 | 1.39 (inactive) | -0.162 (inactive) | -0.203 (inactive) | 0.0374 (inactive) | -0.0029 | 0.526 (inactive) | 0.0702 (inactive) | -1.65 | 1.46 | -2.48 | 1.81 | 0.101 | -0.268 | 1.82 | -0.469 (inactive) | 1.33 | -0.394 | 0.0251 (inactive)
Cc1ccc(F)cc1S(=O)(=O)N[C@@H]1CCN(Cc2ccc3[nH]ccc3c2)C1 | -5.9 (inactive) | -0.238 | 3.05 (inactive) | 0.843 (inactive) | 0.255 (inactive) | 0.673 (inactive) | -0.0977 | -0.163 (inactive) | -1.11 (inactive) | -1.96 | 0.173 | -0.939 | -0.696 | -3.43 | -1.63 | -1.33 | -0.261 (inactive) | 0.321 | -1.34 | -0.0035 (inactive)
Cc1c(NC(=O)/C(C#N)=C/c2ccc(Cl)cc2)c(=O)n(-c2ccccc2)n1C | 0.764 (inactive) | 0.0042 | 6.41 (inactive) | -0.238 (inactive) | -0.597 (inactive) | -1.44 (inactive) | 0.776 | -2.29 (inactive) | -0.376 (inactive) | 1.22 | 1.48 | 0.22 | 0.115 | 0.69 | -2.03 | 0.497 | 0.585 (inactive) | -0.0999 | -0.512 | -0.354 (inactive)
C=C(C(=O)CC[C@@H](OC(C)=O)c1cccc(OCCO)c1)C(C)C | -0.369 (inactive) | 0.11 | 3.09 (inactive) | -0.0769 (inactive) | 1.38 (inactive) | 0.0127 (inactive) | -0.78 | 0.825 (inactive) | -1.12 (inactive) | -1.05 | -0.351 | 0.0938 | -0.351 | -1.54 | -0.0608 | -1.55 | 0.216 (inactive) | 0.592 | 0.484 | -0.326 (inactive)
COCCOC(=O)N1C(=O)[C@@]2(c3ccccc31)[C@H](C(=O)N1CCCCCCC1)[C@H]1C(=O)O[C@H](c3ccccc3)[C@H](c3ccccc3)N1[C@@H]2c1ccc(O)cc1 | 1.51 (inactive) | 3.16 | 0.822 (inactive) | -0.0852 (inactive) | 0.367 (inactive) | -0.0764 (inactive) | 1.94 | -3.28 (inactive) | -0.538 (inactive) | -4 | 0.452 | 0.688 | 1.11 | -0.233 | -1.54 | -0.229 | 1.45 (inactive) | -0.564 | -0.21 | 0.17 (inactive)
CN(C)CCCNC(=O)[C@@]1(Cc2ccccc2I)c2ccccc2C(=O)N(Cc2ccccc2)[C@H]1c1ccc(CO)cc1 | -0.206 (inactive) | -0.729 | 1.88 (inactive) | 0.614 (inactive) | -1.26 (inactive) | 0.452 (inactive) | -0.5 | -8.23 (active) | -3.08 (inactive) | -1.71 | -2.02 | -0.826 | -3.4 | -3.73 | -3.31 | 0.601 | -0.354 (inactive) | -0.681 | -1.54 | -3.32 (inactive)
